# Experimental data: PubChem BioAssay (NCI)
# Compounds without any hit were thinned out: in the full panel of roughly 83,000, 20% have a hit.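 96-well plates, one dose, 48 hours. Percent growth reported; active if below 10.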 The source made the active and inactive calls.
# System: HL-60(TB) leukemia
# Test: NCI-60 one-dose screen, 48 h (100 = growth as untreated, 0 = no growth, -100 = all killed)
# Details: 10 µM unless noted
row,SMILES,growth
1,Cc1cccc(N=NC(=S)NNc2cccc(C)c2)c1,101% (inactive)
2,CC1CCCN(CCCCOc2ccc(-c3ccc(C#N)cc3)cc2)C1 (configuration not stated),92.6% (inactive)
3,C[n+]1c(-c2ccccc2)c2cc(N)ccc2c2ccccc21,59.4% (inactive)
4,COc1ccc(C2OCC(C)(C)CO2)cc1OC,100% (inactive)
5,COc1cc(OC)c2cc(C(=O)O)c(=O)oc2c1,66% (inactive)
6,Nc1ccc(N=Nc2ccccc2)c2cc(S(=O)(=O)O)ccc12,103% (inactive)
7,O=C(Nc1ccccc1Cl)OCCN1CCOCC1,108% (inactive)
8,COc1ccc(/C=C2\Oc3cc(OCCCN4CCCCC4)ccc3C2=O)cc1OC,99.9% (inactive)
9,Cc1ccc(S(=O)(=O)N2CCc3ccc(O)c4c3C2CCc2ccccc2-4)cc1 (configuration not stated),91.3% (inactive)
10,O[C@H]1[C@H]2c3cc4c(cc3CN3CCC(=C[C@@H]1O)[C@H]23)OCO4,5.02% (active)
11,O=C(c1ccc(F)c(F)c1Nc1ccc(I)cc1F)N1CC(O)([C@@H]2CCCCN2)C1,-18.9% (active)
12,O=C(Nc1ccc(Cl)cc1)C1=NCCCCN1,96.6% (inactive)
13,O=c1[nH]cnc2c1C(c1ccc(Br)cc1)c1sc3c(F)cccc3c1O2 (configuration not stated),99.4% (inactive)
14,COc1ccc(/C=C(/c2ccccc2)[N+](=O)[O-])cc1,-28.6% (active)
15,O=C1Nc2ccc(C(=O)O)cc2/C1=N/c1nnc(Sc2ccccc2)s1,96.4% (inactive)
16,COc1ccccc1/C=C1\COc2ccc(O)c(O)c2C1=O,-21.9% (active)
17,O=C(Oc1ccccc1[N+](=O)[O-])C1CCCN1C(=O)OCc1ccccc1 (configuration not stated),58.9% (inactive)
